In PubChem BioAssay AID1347426 (Functional Genomics Laboratory (NCATS/FGL), 2020):
In all, about 31,000 sequences went through this assay and about 1,400 (4.5%) were called active.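 The calls were made as follows: active = median seed-adjusted z-score above 1 or below -1; inactive = the rest.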 The full list was thinned out, with actives kept by preference.

Assay: Novel Modifiers of Survival Motor Neuron (SMN) Protein: Gene Identification via Genome-wide siRNA Screen
Conditions: HEK293T SMN2-luciferase reporter, siRNA knockdown, 72 h; actives lie on both sides
Outline: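 Each of three siRNAs per gene is reverse-transfected (1 pmol) into reporter HEK293T cells whose luciferase output tracks SMN protein level. After 72 h culture, ONE-Glo luminescence is control-normalized, log10-transformed and MAD-standardized; Common Seed Analysis deprioritizes seed-driven hits.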

Row | Sequence | median seed-adjusted z-score
1 | GAUCUACACUUGGAUGGAUTT against SAP18 | 2.14 (active)
2 | GGUGCAAUCAGAUAACAUATT against PPAPDC1A | 0.634 (inactive)
3 | CCAAUACUAACAUCUUCAATT against MCART1 | -0.605 (inactive)
4 | GAAUGUAACUUCACAACCATT against ZHX2 | 0.0708 (inactive)
5 | GCAUGACCCUCGUCACAUATT against THBS1 | -0.847 (inactive)
6 | GGAUUUUUGAUUUUCCGAATT against TUBAL3 | 1.05 (active)
7 | GCAUCACACUCACAUCCCATT against DNASE2 | -1.23 (active)
8 | GCAUGGUCUUUCUACUUGUTT against TUBB2A | 1.03 (active)
9 | GCAAAUACGUGUAGACCUATT against EXOSC9 | -0.00796 (inactive)
10 | CCACCUUUGCAACGCGGAATT against TPSD1 | 0.0848 (inactive)
11 | CCGUUAGACCAGAACGGAATT against MGA | 0.0136 (inactive)
12 | GAUCCACCUGAGACAGAAATT against EGR2 | -0.37 (inactive)
13 | GCACCUCUCUGCUAACUGUTT against PGC | 0.884 (inactive)
14 | GAUCUACCCUGCUCACGAUTT against ETHE1 | 0 (inactive)
15 | CAUUUAGUGUACAUUCAAATT against ZNF665 | 1.13 (active)
16 | GAGCAGUACUGGGAAGAGATT against CARD14 | -0.104 (inactive)
17 | GAACGUACUCUUGCUUAUATT against ATP6V1D | 0.594 (inactive)
18 | GAACAACACCAACAUAAGATT against SMOC1 | 0.0453 (inactive)
19 | CGGUUACGAUAAUGCGUUATT against ENPP5 | -0.0499 (inactive)
20 | CAGUGAAAAGUGACGCGGATT against DZIP1 | -0.138 (inactive)
21 | GGUCUAAAGGUGGAGAUAATT against EIF2C2 | -0.183 (inactive)
22 | GGAGGAUCAAUUUAUCAGATT against VDAC2 | 0.648 (inactive)

Row | Sequence | median seed-adjusted z-score
23 | GACUAAUGGAUGAAGCUAATT against PBK | -0.311 (inactive)
24 | CCACCACAGAUUUUCCUAUTT against CD300A | -0.414 (inactive)
25 | AGAAGAUUCUUGUAUUUAUTT against IL24 | -0.125 (inactive)
26 | GGUUUGAGCUUACUCUUCATT against ACCN5 | 0.227 (inactive)
27 | GCUGGGUAGUUUGACUGAATT against TRIM61 | 0.0116 (inactive)
28 | AGUGAGAUUUGAAGAGAUUTT against ADC | -0.157 (inactive)
29 | GGGCGAUGUCCAUCCACAATT against PIF1 | -0.0455 (inactive)
30 | ACAUCAAAACACCAGCUUUTT against YBX2 | 0.362 (inactive)
31 | GUUCUACCGUGGACAGCAATT against CLCN1 | 0.314 (inactive)
32 | GAUUGUCAAUGGGUGUAUUTT against AOF1 | -0.211 (inactive)
33 | GCUGUGAAAUUGUUUCGAATT against IREB2 | 0 (inactive)
34 | GUCUGUAGUUCACCCGUUATT against USP9Y | 0.012 (inactive)
35 | CAUGGUCCAUUAUUCGUGATT against ATP6V1A | -0.0106 (inactive)
36 | GGCUCUCGUAUGUAACGUATT against USP24 | 0.101 (inactive)
37 | GUUAAUCACAUACACCAAATT against GPR22 | 0.705 (inactive)
38 | AGGUCUUUCCCAACGAGGATT against UBE2S | 0.348 (inactive)
39 | ACAAUGAACUGGAUCAACATT against TBX20 | 0.00303 (inactive)
40 | GGACGAGACUCAGAGUCAUTT against CD93 | -0.0879 (inactive)
41 | GGCUACAAAUGUUCAUCGATT against LRP6 | -0.116 (inactive)
42 | CCUUCUAUCAUGUAAGCUATT against IL1A | 1.12 (active)
43 | GGUACUCGGUGGAAACCAATT against CNKSR3 | 0 (inactive)
44 | GGAGUUAAGAAUAUUAUGATT against VAMP8 | -0.184 (inactive)

Row | Sequence | median seed-adjusted z-score
45 | GCCUAUUCAGAACACCAAUTT against TBP | -1.25 (active)
46 | GGUGGUCCAUGAAAAAGCATT against SOD1 | -0.8 (inactive)
47 | GGAAGAACUUUCUCGGUAATT against TIMP2 | 0.0444 (inactive)
48 | CAACCUUCCUCGGACUAAUTT against SLC26A2 | -1.25 (active)
49 | GAACAUCUCUUGUGGUAUUTT against SLC22A16 | 0.0878 (inactive)
50 | AAAUUAGAGUGAACAAGAATT against NFIC | 0.72 (inactive)
51 | AAAAGAACGAGGAAGUUAUTT against CACNG2 | 0.00759 (inactive)
52 | GCACCUUCGUCUACAAGGATT against PDE6A | 1.25 (active)
53 | CACCUCCGAUAAGCCCUAUTT against ZIC2 | -0.162 (inactive)
54 | AAGUGACUCUAGUCGUUUATT against REM2 | 0.109 (inactive)
55 | GGAGACUAGUAAGCACUAUTT against JARID1B | 0 (inactive)
56 | GAGAAGAUGUGGACAUACATT against GRIA1 | 0.927 (inactive)
57 | GGGCUGUUAUUUCAAGAAATT against GALNT13 | -0.0149 (inactive)
58 | GACUAAAUCAGUUACCGAATT against MED17 | -2.06 (active)
59 | GGUUCGGCAUGAGUGUGAATT against ZNF187 | 0.419 (inactive)
60 | CAUUCGUUCUUACAAGGAATT against FMNL3 | 0.481 (inactive)
61 | CAGUGACUGUUGUUGGUCUTT against PKD1L3 | -0.658 (inactive)
62 | CAGCCUACUUCAUAGCCUATT against GPR50 | -0.0348 (inactive)
63 | GCAGCAUCAAUGUCUGGAATT against SLC6A8 | -0.0673 (inactive)
64 | GCACCAUUACUAUAGAGGATT against PTH2R | -0.492 (inactive)
65 | GAACCUCUCUGAAACUGCUTT against PBLD | -0.0809 (inactive)
66 | CCAUCACCGUUGAUGACAATT against JAK1 | 0.0199 (inactive)

Row | Sequence | median seed-adjusted z-score
67 | CCACGAUGAAGGAACGAGATT against PDE4A | -0.147 (inactive)
68 | GCAUGAAUGCAACCUGAUUTT against DDX55 | 0.507 (inactive)
69 | CGAGGUGACUGGUACAAGATT against NDUFV1 | -0.653 (inactive)
70 | CAGUUUGCUCUAUCAGUAATT against PSTPIP2 | 0.0136 (inactive)
71 | GAUGAUAUUUAUUCACCAATT against ZBTB25 | 0 (inactive)
72 | GGGCGAGUAUUAUGACUAUTT against MYO15A | 0.0508 (inactive)
73 | CCCUUCUUGUUUACAUGAATT against SLC25A43 | 0 (inactive)
74 | GGACCCAAAUUCAGAAGAATT against ANKRA2 | 1.26 (active)
75 | AGUACAACCUGGUGACGCATT against ZNF710 | 0 (inactive)
76 | GAACUAUGGUGCUACUGGATT against ZNF449 | 0.178 (inactive)
77 | GGAACUACGUCCACACCCATT against GHRHR | 0 (inactive)
78 | GGUAAAGUUUUACAGCAUUTT against MTCH2 | -0.168 (inactive)
79 | GAUUACUUCUUGACUAUCATT against OCRL | -0.545 (inactive)
80 | GGCUCAACGUAUAAGCGAATT against PIP5K1B | 0.0917 (inactive)
81 | GGCAAUGCUUUACUAUGAATT against ABCG8 | -0.0233 (inactive)
82 | CCUAUACUGUGGGCUAUAATT against STARD4 | 0.173 (inactive)
83 | CCACACCAUUAUGACCAUUTT against FUT1 | 0.000845 (inactive)
84 | CAAUUAAGUUGGAUCCUUUTT against WARS2 | 0.21 (inactive)
85 | GCCGGCCUGUGAAAUAUGATT against MAP3K3 | -0.182 (inactive)
86 | GGAUGACCAGGGUCUAUAATT against FMO4 | -0.359 (inactive)
87 | GCAGCACGAAGGAUACUGATT against ABCA4 | -1.09 (active)
88 | CUAAUUCAACAUUACAUCATT against ZNF550 | 0.131 (inactive)

Row | Sequence | median seed-adjusted z-score
89 | GGACAAUGUUGGGAAUAGATT against GPATCH2 | 0.0828 (inactive)
90 | GGAGAAUGCCGAAGAGGAATT against POLR2F | -3.52 (active)
91 | GUGUAAAACUUGUCAGCGATT against WT1 | 0.236 (inactive)
92 | GGUGGAUGGUAAUAAGGAATT against CTPS2 | 1.08 (active)
93 | GGACGAGCCUCAUGAAUGATT against SEC11B | 1.04 (active)
94 | CCCACAUUCUUGUCCGGCATT against ADAMTS4 | -0.0153 (inactive)
95 | GCCCUAAACCUGCCGGAAATT against EVX1 | 1 (active)
96 | GUUUCAUCGUAUAUCAAUATT against HSD17B13 | -0.329 (inactive)
97 | GCAGAAUACCUGUUUCAAATT against TERF1 | 0.0114 (inactive)
98 | AACCUAUGCGUAUCCAGUATT against SNRPA | -2.09 (active)
99 | CUACGAUUCUGGUGGAAUATT against TRRAP | -1.25 (active)
100 | AGUUUAAUCGGAAAGCCUUTT against NANS | -1.54 (active)
101 | CCACCCUAGUUAGACAUCATT against ZNF419 | 0.0405 (inactive)
102 | ACAUGACCAUGGAAGCUGATT against HIPK4 | 0 (inactive)
103 | GGAUCUGGUUCAACUUGGATT against FUT3 | 0.11 (inactive)
104 | GCUAUUUCCAGCGAAUAUATT against CNOT1 | 1.2 (active)
105 | CCAUUUCCAGAGGCCCAGATT against SLC22A12 | -0.148 (inactive)
106 | CGCUGAUUUUCGAGUGUAATT against EHMT2 | 0.295 (inactive)
107 | GAAUUGUACCUACUUCUGUTT against PTPLA | 0.291 (inactive)
108 | CGAGAAUGACUAUCUUCAATT against STK32C | -0.311 (inactive)
109 | CCAGGAGCGAUAACAGUAATT against DAZAP1 | 0 (inactive)
